From PubChem BioAssay AID504333 (National Center for Advancing Translational Sciences (NCATS), 2011)
Among all 360,000 compounds or so, about 16,000 (4.4%) were called active. Another 9% or so got no clear call; they are omitted. The entries come from a sample that favours actives as a whole. Values without a mark were called inactive. The call rests on the fitted dose curve; in most records, active means well fitted inhibition curve with a large enough effect; inconclusive means small, poorly fitted or top-dose-only effect; inactive means no such curve, though single readings can be large or run the other way.

target: Bromodomain adjacent to zinc finger domain protein 2B (Homo sapiens) (UniProt Q9UIF8); assay: qHTS Assay for Inhibitors of BAZ2B; conditions: AlphaScreen BAZ2B-H3K14Ac peptide displacement; series mostly up to 114 µM; activity change, negative = inhibition: at the top concentration; further: nearly all actives have a fitted effect of over 60% in size
Sequence (Q9UIF8 whole entry, looked up, the tested form may be a part): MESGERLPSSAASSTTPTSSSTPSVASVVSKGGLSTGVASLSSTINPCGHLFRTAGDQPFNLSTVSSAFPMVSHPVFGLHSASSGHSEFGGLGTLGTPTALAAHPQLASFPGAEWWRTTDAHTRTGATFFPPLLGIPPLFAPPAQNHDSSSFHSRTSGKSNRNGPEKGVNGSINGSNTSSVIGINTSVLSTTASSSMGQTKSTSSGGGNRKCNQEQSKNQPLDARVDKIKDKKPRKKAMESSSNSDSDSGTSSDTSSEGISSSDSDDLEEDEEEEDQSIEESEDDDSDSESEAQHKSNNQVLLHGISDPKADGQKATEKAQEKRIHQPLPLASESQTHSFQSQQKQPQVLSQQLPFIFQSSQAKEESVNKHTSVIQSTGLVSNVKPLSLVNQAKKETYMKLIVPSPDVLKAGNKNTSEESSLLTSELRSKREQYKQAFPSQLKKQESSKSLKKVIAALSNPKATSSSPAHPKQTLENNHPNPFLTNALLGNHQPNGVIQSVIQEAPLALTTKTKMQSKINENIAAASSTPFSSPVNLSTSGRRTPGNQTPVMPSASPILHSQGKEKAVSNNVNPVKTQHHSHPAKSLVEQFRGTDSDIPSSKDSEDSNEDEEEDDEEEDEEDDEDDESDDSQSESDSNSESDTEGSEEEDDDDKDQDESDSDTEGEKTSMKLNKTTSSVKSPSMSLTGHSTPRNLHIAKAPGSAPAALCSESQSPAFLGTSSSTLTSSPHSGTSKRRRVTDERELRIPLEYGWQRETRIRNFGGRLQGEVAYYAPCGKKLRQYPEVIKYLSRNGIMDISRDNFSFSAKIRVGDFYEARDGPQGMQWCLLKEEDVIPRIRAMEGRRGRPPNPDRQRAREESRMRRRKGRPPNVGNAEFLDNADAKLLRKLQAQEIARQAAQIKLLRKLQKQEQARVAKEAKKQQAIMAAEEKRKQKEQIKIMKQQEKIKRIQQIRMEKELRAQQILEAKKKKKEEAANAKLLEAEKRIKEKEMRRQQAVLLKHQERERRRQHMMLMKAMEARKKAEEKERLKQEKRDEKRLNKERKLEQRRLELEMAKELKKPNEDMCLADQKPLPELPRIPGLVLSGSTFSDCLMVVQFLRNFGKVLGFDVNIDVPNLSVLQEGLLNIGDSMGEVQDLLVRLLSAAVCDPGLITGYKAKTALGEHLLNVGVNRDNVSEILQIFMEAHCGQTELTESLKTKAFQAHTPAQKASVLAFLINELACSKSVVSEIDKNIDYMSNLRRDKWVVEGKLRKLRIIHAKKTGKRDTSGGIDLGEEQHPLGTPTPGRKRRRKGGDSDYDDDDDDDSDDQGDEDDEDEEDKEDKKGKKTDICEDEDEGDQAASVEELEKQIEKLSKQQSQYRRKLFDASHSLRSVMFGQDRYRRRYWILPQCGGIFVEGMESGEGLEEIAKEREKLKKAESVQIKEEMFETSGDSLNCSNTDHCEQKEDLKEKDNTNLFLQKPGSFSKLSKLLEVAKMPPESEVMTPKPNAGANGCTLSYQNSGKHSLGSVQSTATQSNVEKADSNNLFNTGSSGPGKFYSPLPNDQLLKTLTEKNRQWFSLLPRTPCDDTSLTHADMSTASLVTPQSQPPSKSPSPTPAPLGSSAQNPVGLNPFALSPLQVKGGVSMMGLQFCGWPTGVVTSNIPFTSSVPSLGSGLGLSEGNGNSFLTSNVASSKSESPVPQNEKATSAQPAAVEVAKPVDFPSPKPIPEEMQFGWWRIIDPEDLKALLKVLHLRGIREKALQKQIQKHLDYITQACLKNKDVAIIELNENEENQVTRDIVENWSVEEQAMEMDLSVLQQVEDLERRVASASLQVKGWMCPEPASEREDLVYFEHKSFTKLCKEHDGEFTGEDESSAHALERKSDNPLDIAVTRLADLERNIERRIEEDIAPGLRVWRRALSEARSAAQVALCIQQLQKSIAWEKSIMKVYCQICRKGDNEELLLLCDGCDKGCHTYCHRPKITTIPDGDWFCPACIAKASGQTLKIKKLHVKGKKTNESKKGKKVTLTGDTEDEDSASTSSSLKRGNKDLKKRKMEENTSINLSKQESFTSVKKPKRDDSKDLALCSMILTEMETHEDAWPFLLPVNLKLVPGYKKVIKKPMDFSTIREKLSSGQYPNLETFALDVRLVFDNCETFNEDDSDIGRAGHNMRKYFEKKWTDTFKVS
Summary of the method: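 Compounds, titrated to a top concentration of 110 uM, were incubated 30 min at room temperature with preformed BAZ2B/acetyl-K14 H3 peptide complex (50 nM each). Proximity signal was measured by AlphaScreen after 20 min with beads.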
On the % scale 0 is the no-effect control and ±100 the full control effect; potency means the concentration at half of the fitted maximal effect.

| Structure (SMILES) | activity change, negative = inhibition | Potency |
| --- | --- | --- |
| CCOc1cc2[nH]c(=O)n(Cc3ccc(C(=O)NCCN(CC)CC)cc3)c(=O)c2cc1OCC | 1.27% |  |
| CCCOc1ccc(NC(=O)CC2C(=O)N(c3ccccc3)C(=O)N2Cc2ccco2)cc1 (stereo unspecified) | -32.9% |  |
| COc1ccc(OC)c(NC(=O)CN2CCCN(Cc3cc(C)ccc3C)S2(=O)=O)c1 | -18.8% |  |
| Cc1cc(C)cc(Nc2ncnc3onc(-c4ccc(F)cc4)c23)c1 | 15.2% [at 57.1 µM] |  |
| Cc1[nH]c2c(C(=O)N3CCCC(CCC(=O)NCc4ccccc4F)C3)cccc2c1C (stereo unspecified) |  | 70.8 µM (active) |
| CC(=O)N1CCN(c2ccc(NCc3ccc(C(C)C)cc3)cc2)CC1 |  | 35.5 µM (active) |
| COC(=O)[C@H]1[C@H]2C[C@H]3c4[nH]c5ccccc5c4CCN3C[C@@H]2CC[C@@H]1O | 0.163% |  |
| O=S(=O)(NCC(c1ccco1)N1CCOCC1)c1cc(F)ccc1F (stereo unspecified) | -3.02% |  |
| CCCSc1nc2sc3c(c2c(=O)n1-c1cccc(Br)c1)CC(C)(C)OC3 | 3.93% |  |
| Cc1ccc(NC2=NC(c3ccccc3)n3c(nc(C)cc3=O)N2)cc1 (stereo unspecified) | 12.2% |  |
| O=C(N/N=C/c1cccnc1)c1cc2ccccc2cc1O | -13.6% |  |
| COc1ccc2c(c1OC)C(=O)N(c1ccc(O)cc1)C2 | -18.2% |  |
| Cc1nc2nc(SCC(=O)N(Cc3ccccc3)C(C)C)nn2c(C)c1Cc1ccccc1Cl | -18.1% |  |
| CCc1ccc(NC(=O)c2cc3c(=O)n(Cc4cccnc4)ccc3nc2C)cc1 | -12.7% |  |
| Cc1ccc(S(=O)(=O)Nc2nc3ccccc3nc2N2CCc3ccccc3C2)cc1 | -0.716% |  |
| CC(=O)c1ccc(NC(=O)c2nc(-c3ccc(C)cc3)n3c2CCCCC3)cc1 | -7.46% |  |
| Cc1nc2c(c(=O)n1Cc1ccco1)c1nc3ccccc3nc1n2Cc1ccccc1 |  | 56.2 µM (active) |
| N#Cc1c(-c2ccc(Cl)cc2)c2c([nH]c1=S)CCCC2 | -11.4% |  |
| S=C(c1ccccc1)N1CCCC1 | 5.22% |  |
| CCc1ccccc1NC(=O)c1ccc2nc(CCc3ccccc3)oc2c1 | -26% |  |
| O=C(Nc1ccc(-c2nc3cc(NC(=O)c4ccccc4Cl)ccc3o2)cc1)c1ccccc1Cl | 10.3% |  |
| O=C(NC1CCN(Cc2ccccc2)CC1)c1ccc(Cn2c(=O)c3ccccc3n(Cc3cccc(F)c3)c2=O)cc1 | -3.86% |  |
| Cc1cccc(-n2cnc(C(=O)NNC(=S)Nc3ccccc3)c2)n1 |  | 22.4 µM (active) |
| Cc1n[nH]c(=O)n1-c1ccc(Oc2ccccc2)cc1 | -3.69% |  |
| O=C(Nc1ccc(Br)cc1)c1ccc(Br)c(S(=O)(=O)NCc2ccccc2)c1 | -1.45% |  |
| O=C(Nc1ccc(F)cc1F)c1ccc2c(=O)n3c(nc2c1)CCCCC3 | -1.2% |  |

| Structure (SMILES) | activity change, negative = inhibition | Potency |
| --- | --- | --- |
| COc1ccc(CCNC(=O)CCCCn2c(=O)c3ccccc3n(Cc3ccccc3)c2=O)cc1OC | 0.11% |  |
| COCCNC(=O)CSc1c(C)cnc2c1c(=O)n(C)c(=O)n2C | 4.31% |  |
| Cc1oc(-c2ccccc2F)nc1CS(=O)CC(=O)NCCN1CCCCC1C (stereo unspecified) | -22.7% |  |
| Cc1ccc2nc(/C(C#N)=C/c3ccc(-c4ccc(C(=O)OC(C)C)cc4)o3)[nH]c2c1 | -14.2% |  |
| COc1ccc(-c2cn3c(n2)sc2cc(C(=O)Nc4ccc(F)cc4)ccc23)cc1 | 1.57% |  |
| O=C(CN1CCCCCC1)Nc1c(Cl)cc(Cl)cc1Cl | -1.52% |  |
| COc1cc(/C=N/NC(=O)c2ccc(N3CCCC3=O)cc2)ccc1O | -3.64% |  |
| C=CCNC(=O)c1csc(-c2ccccc2)n1 | -24.1% |  |
| COc1ccccc1N1CCN(c2ccc(=O)n(CC(=O)NCc3ccc(OC(C)C)cc3)n2)CC1 | -12.3% |  |
| CN(C)c1ccc(C(CNS(=O)(=O)c2cc(F)ccc2F)N2CCOCC2)cc1 (stereo unspecified) | -25.9% |  |
| CCN1CCN(CCCNC(=O)c2cnn(-c3ccc(C)cc3C)c2C2CCN(C(=O)OC(C)(C)C)CC2)CC1 | 4.75% [at 57.1 µM] |  |
| CCC(=O)N1c2ccccc2CC1C(=O)N1CCN(c2ccccc2)CC1 (stereo unspecified) | -1.22% |  |
| CCc1nc(SCC(=O)NNC(=O)c2ccc(C)cc2)c2ccccc2n1 | -0.0282% |  |
| Cc1nc2nc(NCc3cccc(Br)c3)[nH]n2c(=O)c1Cc1ccccc1 | -11.6% |  |
| COc1ccc(/C=C2\SC(=S)N(CCC(=O)Nc3cccc(C(=O)O)c3)C2=O)cc1OC |  | 50.1 µM (active) |
| CC(=O)c1ccc(NC(=O)CCc2nc(-c3ccc(C)cc3)no2)cc1 | -3.82% |  |
| COc1cccc(OC)c1C(=O)N1CCN(Cc2cccnc2)CC1 |  | 50.1 µM (active) |
| Cc1ccc(CN2CCC(CNC(=O)c3cnn(-c4ccccc4Cl)c3C3CCN(C(=O)OC(C)(C)C)CC3)CC2)cc1 | -4.83% [at 57.1 µM] |  |
| O=C(CC(c1cccs1)N1Cc2ccccc2C1=O)Nc1ccc(F)cc1F (stereo unspecified) | -5.59% |  |
| Cc1cc(C)c(C2C3=C(Nc4c2c(C)nn4-c2ccccn2)c2ccccc2C3=O)c(C)c1 (stereo unspecified) |  | 10 µM (active) |
| FC(F)(F)c1nc2ccccc2nc1N/N=C/c1ccc(Cl)cc1 | -34.1% |  |
| COc1ccc(NC(=O)c2sc3nc(-c4cc5cccc(OC)c5oc4=O)[nH]c(=O)c3c2C)cc1 | 5.3% |  |
| COc1ccc(/C(O)=C2/C(=O)C(=O)N(CCCN(C)C)C2c2ccccc2)cc1OC (stereo unspecified) | 6.91% |  |
| COc1ccccc1Nc1c2c(nc3ccc(NC(=O)/C=C/c4cc(OC)c(OC)c(OC)c4)cc13)CCCC2 |  | 11.2 µM (active) |
| O=S(=O)(c1cccs1)N1CCN(Cc2ccccc2)CC1 | 4.84% |  |
| CC(C)S(=O)(=O)c1oc(-c2ccc(F)cc2)nc1S(=O)(=O)c1ccc(F)cc1 | -9.7% |  |

| Structure (SMILES) | activity change, negative = inhibition | Potency |
| --- | --- | --- |
| Cc1ccc(N2CC(c3nnc(Cc4ccccc4Cl)o3)CC2=O)cc1 (stereo unspecified) | 0.975% |  |
| COc1ccccc1N1CCN(C(=O)C2CCN(S(=O)(=O)c3c(C)noc3/C=C/c3ccc(C)cc3)CC2)CC1 | -12.4% |  |
| Cc1cc(NC(=O)CSc2nnnn2-c2ccc(F)cc2)no1 | 4.09% |  |
| CCOc1ccccc1CNC(=O)c1cnc2c(-c3ccc(OCC)c(OCC)c3)c(C)nn2c1C | -19.4% |  |
| Cc1ccc2oc3c(c(=O)c2c1)C(c1ccc(O)cc1)N(Cc1ccc2c(c1)OCO2)C3=O (stereo unspecified) | -0.588% |  |
| C=CCO/N=C/C1=C(O)C(C(=O)OC)C(C)(C)CC1=O (stereo unspecified) |  | 39.8 µM (active) |
| CCc1cnc2c(c1SCC(=O)N1CCC(C)CC1)c(=O)n(C)c(=O)n2C | -4.76% |  |
| COC(=O)Cc1ccc(NC(=S)NCc2ccccc2)cc1 | -2.73% |  |
| COc1ccccc1-c1ccnc2[nH]n(-c3ccccc3)c(=O)c12 | -34.9% |  |
| C=CS(=O)c1sc(Cl)c(N2CCOCC2)c1[N+](=O)[O-] (stereo unspecified) |  | 39.8 µM (active) |
| Cc1cc2nc(-c3ccc(NC(=O)c4cccnc4)cc3)oc2cc1C | 11.6% |  |
| Cc1ccc(/C=N/NC(=O)C2=NNC(c3ccccc3)(c3ccccc3)C2)c(O)c1 | -5.41% |  |
| CC(=O)c1ccc(N2CCN(C3C(=O)c4ccccc4N3C(C)=O)CC2)cc1 (stereo unspecified) | -14.1% |  |
| COc1ccc(Cl)cc1NC(=O)Cn1c(=O)c2ccccc2n2nncc12 | -22.9% |  |
| O=C(NC1CCCC1)C(=O)c1c[nH]c2ccccc12 | -21.7% |  |
| Cc1ccc(C(=O)Nc2ccccc2F)cc1S(=O)(=O)N1CCOCC1 | 0.786% |  |
| COCCNC(=O)c1ccc2c(c1)N=C(C)c1cc(C)ccc1S2 | -15.3% |  |
| CCCC(=O)N1CCN(c2nc3c(OC)ccc(C)c3s2)CC1 | -9.35% |  |
| C=CCN(C(=O)c1cc(C)cc(C)c1)C1(C(=O)Nc2ccccc2)CCN(C(C)C)CC1 | -20.7% |  |
| COc1ccc(-c2nc(SCC(=O)N3CCCC3)n[nH]2)cc1 | 4.84% |  |
| COc1cc(C2c3c(oc4ccccc4c3=O)C(=O)N2c2nc(C)c(C)s2)ccc1O (stereo unspecified) | 1.61% |  |
| O=C(Cc1ccc(Cl)cc1)NC(=S)Nc1ccccc1O | -24.5% |  |
| Cc1ccc(OCc2n[nH]c(=S)n2-c2ccccc2)cc1 | -27.8% |  |
| CCN(c1ccccc1)S(=O)(=O)c1cc(C(=O)NCc2ccccn2)ccc1C | 4.88% |  |
| CN(C)CCOc1cccc(Br)c1 |  | 44.7 µM (active) |
| COc1ccccc1NC(=O)c1cc(C2CC2)nc2c1c(C)nn2-c1ccc(C)cc1 | 12.9% [at 57.1 µM] |  |

| Structure (SMILES) | activity change, negative = inhibition | Potency |
| --- | --- | --- |
| CCn1c2ccccc2c2cc(NC(=O)COc3ccc(C)cc3C)ccc21 | 2.19% |  |
| COC(=O)c1ccc(/C=N/NC(=O)C(=O)N2CCCCCC2)cc1 | -12.8% |  |
| O=C1CSC(=S)N1/N=C/c1ccc(O)c([N+](=O)[O-])c1 |  | 50.1 µM (active) |
| Cc1ccccc1NC(=O)Cn1cc(C(=O)c2cccs2)c2ccccc21 | -0.676% |  |
| COc1cccc(NC(=O)c2ccc3c(SCC(=O)O)c4c(nc3c2)CCCC4)c1 | -23.9% |  |
| COc1ccc(CNC(=O)Cc2ccc(-c3ccccc3)cc2)cc1OC | -25% |  |
| O=C(CSc1nc2ccccc2c(=O)[nH]1)Nc1nc(-c2ccc(Br)cc2)cs1 |  | 79.4 µM (active) |
| Cc1cccn2c(=O)c3cc(C(=O)NC(C)c4ccccc4)c(=N)n(CCCO)c3nc12 (stereo unspecified) | 0.391% |  |
| C#CCOCCOCCOCCNc1nc(N2CCN(C(=O)CCCCCCCCCCNC(=O)[C@H]([C@@H](C)CC)n3cc(CCCCN=C(N)N)nn3)CC2)nc(N2CCN(C(=O)CCCCCCCCCCNC(=O)[C@H](CO)n3cc(CCCSC)nn3)CC2)n1 |  | 50.1 µM (active) |
| COc1cccc(-c2nnc(SCC(=O)N3CCC(C)CC3)o2)c1 | 2.96% |  |
| O=S(=O)(c1ccc(NC(=S)NN=C(C2CC2)C2CC2)cc1)N1CCOCC1 | -17.6% |  |
| COc1ccccc1CNC(=O)c1ccccc1NC(=O)c1nsc2ccccc12 | -2.42% |  |
| CCOc1ccc(NC(=O)c2cc3c(=O)n(Cc4cccs4)ccc3nc2C)cc1 | -15.9% |  |
| O=c1nc2s/c(=C\c3ccco3)c(=O)n2nc1Cc1ccccc1 |  | 50.1 µM (active) |
| O=C(/C=C/c1ccccc1)Nc1cc(-c2nc3cc(Cl)ccc3o2)ccc1Cl | -6.45% |  |
| CC(C)c1ccc(Cc2nnc(NCCCO)[nH]c2=O)cc1 | -1.73% |  |
| O=C(CNS(=O)(=O)c1cccs1)N1CCN(c2ccccc2Cl)CC1 | 0.355% |  |
| Cc1cccc(NC(=S)NCc2ccc3[nH]c4c(c3c2)CCCC4)c1 |  | 39.8 µM (active) |
| COc1ccc(OC)c(NC(=O)CN(C)CCOc2ccc(Br)cc2)c1 | -0.9% |  |
| CCOc1cc(C(=O)NCCc2csc3nc(-c4ccc(C)cc4)nn23)cc(OCC)c1OCC | 1.07% |  |
| O=C(NCC(c1ccc(Cl)cc1)N1CCOCC1)c1ccccc1F (stereo unspecified) | -29.4% |  |
| O=[N+]([O-])c1ccc(Oc2ccc(F)cc2Br)c2ccncc12 |  | 31.6 µM (active) |
| CC(O)CNCCOc1cccc(Oc2ccccc2)c1 (stereo unspecified) |  | 50.1 µM (active) |
